# Most compounds without a hit are left out; they make up all but 0.75% or so of the library.
# TSHR antag: human thyrotropin receptor antagonism. AID 504810. P16473. 0.2% of 330,000 active. TSHR-expressing cells, TSH-stimulated cAMP HTRF, 2 h; stronger effect = lower value. activity change, negative = inhibition, % at 11.5 µM;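 active = activity change below a set negative limit, meaning inhibition stronger than a set level, cut at about -70% in these data; inconclusive = activity change between two set negative limits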; note: % is set by controls: 0 for no effect and ±100 for the full control effect
# Target sequence (P16473 whole entry, looked up): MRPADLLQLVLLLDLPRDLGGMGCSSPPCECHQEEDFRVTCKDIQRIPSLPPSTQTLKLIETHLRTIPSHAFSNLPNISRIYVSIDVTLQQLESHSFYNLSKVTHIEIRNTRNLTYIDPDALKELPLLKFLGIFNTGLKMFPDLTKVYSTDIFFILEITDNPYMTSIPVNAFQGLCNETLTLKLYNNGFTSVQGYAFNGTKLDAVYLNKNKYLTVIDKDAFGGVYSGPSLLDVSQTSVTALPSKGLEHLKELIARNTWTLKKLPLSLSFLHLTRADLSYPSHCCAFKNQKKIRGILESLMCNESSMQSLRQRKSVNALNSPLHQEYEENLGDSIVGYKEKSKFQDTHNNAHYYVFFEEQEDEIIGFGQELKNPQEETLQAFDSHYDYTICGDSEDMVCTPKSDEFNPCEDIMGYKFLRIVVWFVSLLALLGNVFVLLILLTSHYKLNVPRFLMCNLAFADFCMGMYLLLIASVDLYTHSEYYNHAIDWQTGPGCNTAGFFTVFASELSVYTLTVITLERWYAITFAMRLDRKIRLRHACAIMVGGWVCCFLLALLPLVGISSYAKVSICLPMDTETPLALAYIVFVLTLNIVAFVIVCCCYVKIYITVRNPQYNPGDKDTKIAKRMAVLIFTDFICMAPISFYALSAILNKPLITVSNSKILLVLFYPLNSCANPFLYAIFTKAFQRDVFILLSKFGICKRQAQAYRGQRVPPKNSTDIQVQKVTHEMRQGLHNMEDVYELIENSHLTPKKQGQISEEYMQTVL
#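 Freshly harvested TSHR cells receive pin-tooled compound, then EC80 TSH at 4nM final. After 2 hours at 37 deg C, antibody in lysis buffer and cAMP-d2 are added; 30 minutes at ambient temperature precede the HTRF read.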
# uPA generation: cell surface uPA generation inhibition. cell surface uPA generation assay, qHTS. Potency, µM (series often up to 38.3 µM), without a hit: top-dose activity change, negative = inhibition, usual class: inhibitors. 0.31% of 330,000 active. AID 540303; active = well fitted inhibition curve with a large enough effect; inconclusive = small, poorly fitted or top-dose-only effect; inactive = no such curve, though single readings can be large or run the other way; tested in mouse RAW 264.7 cells; note: potency is the fitted concentration of half-maximal effect; % is set by controls: 0 for no effect and ±100 for the full control effect; nearly all actives have a fitted effect of over 55% in size
# TCR act: activators of T cell receptors; Potency, µM (highest dose often 9.22 µM), for the others: top-dose activation of IL-2 secretion, hits mostly activators; 330,000 tested, under 10 active; primary human leukocytes, anti-CD3, IL-2 HTRF, 48 h; note: % of control where 0% means no effect
#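 IL-2 produced over 48 hr by a-CD3 bead-stimulated primary human leukocytes exposed to compounds was detected with a homogeneous time-resolved FRET immunoassay, 665nm acceptor signal after 320nm excitation.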
# PKM2 activator: increases activity of human pyruvate kinase M2. P14618. 0.34% of 260,000 active. purified PKM2, Kinase-Glo ATP luminescence, activation; response scale: 0% is enzyme alone, no compound. AID 1631. Potency, µM (top dose mostly 57.5 µM), inactives show at the highest dose activation, most hits filed as activators; note: potency is the fitted concentration of half-maximal effect; % is set by controls: 0 for no effect and ±100 for the full control effect; nearly all actives have a fitted effect of over 55% in size
#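 Kinase-Glo luminescence reports ATP generated from ADP (0.1 mM) and PEP (0.5 mM) by purified hPK-M2 after 1 h at room temperature, pH 7.2 imidazole buffer; intermediate enzyme activity allows detecting inhibitors and activators.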
# * marks the source's active call; other numbers are inactive results; u = inconclusive; x = no result given; ! = a repeat was not active; [ ] = another dose, or the depositor's remark. Unless noted, calls come from the whole dose curve; as a rule, active = well fitted curve in the direction sought with a large enough effect; inconclusive = small, poorly fitted or top-dose-only effect, or another doubt; inactive = no such curve, though single readings can be large; an effect the other way counts as inactive or inconclusive.
SMILES,TSHR antag,uPA generation,TCR act,PKM2 activator
C[C@H]1Cc2c(COc3ccccc3)nc3c(c2CO1)CN(S(=O)(=O)c1ccc2c(c1)OCCN2C)CC3,x,x,x,-1%[11.5 µM]
CN1CC(=O)Nc2ccc([N+](=O)[O-])cc2C1=O,-2,-7%,12%,-4%
O=C1Nc2ccccc2Oc2cc(Oc3ccccc3)ccc21,-13,x,x,x
Cc1ccc(S(=O)(=O)N2CCCC2)cc1[N+](=O)[O-],4,0%,5%[46.1 µM],6%
COc1ccc(S(=O)(=O)N/N=C\c2ccc([N+](=O)[O-])o2)c(OC)c1,9,u,-1%,-1%
Cc1ccc(NC(=O)c2cccnc2)c([N+](=O)[O-])c1,1,3.5µM*,-2%,-6%
O=C(Nc1ccc2c(c1)OCO2)NC1(C(F)(F)F)Oc2ccccc2O1,-5,-11%,0%,7%
Cc1cc(=O)oc2c(C)c(OC(C)C(=O)NCc3ccccn3)ccc12 (stereo not drawn),5,3%,-5%,x
CC(=O)c1ccc2c(c1)CC1(C2)Cc2cc3c(cc2C1)C(=O)CC3 (stereo not drawn),x,-8%,-1%,x
Cc1cc(-c2nnc(SCC(=O)Nc3nccs3)o2)no1,-9,0%,-30%,16µM*
CC(=O)N1CCc2c(sc(NC(=O)c3ccc4c(c3)OCCO4)c2C#N)C1,-7,7.9µM*,-5%,-4%
CCOC(=O)COc1cccc2c(=O)n(CC(=O)NCc3ccc(F)cc3)ccc12,1,0.056µM*,-2%,6%
O=S(=O)(NCC1CCCO1)c1ccc(Cl)nc1 (stereo not drawn),-11,1%,-18%,-2%
CCOC(=O)c1c(-c2cccs2)csc1NC(=O)COC(=O)c1c(C)noc1C,-16,x,-1%,14µM*
CC(C)(C)C(=O)NC(=S)NNC(=O)c1ccc(-c2ccccc2)cc1,-81*,u,0%,5%
COc1cc(-c2noc(C)c2C#CCO)cc(OC)c1OC,-6,0%,-6%,-3%
NC(=O)C1CCN(c2nc(-c3cccc(Br)c3)cs2)CC1,-7,x,x,x
Cc1cc2nc(-c3ccc[nH]c3=O)n(Cc3ccc(F)cc3)c2cc1C,-3,-1%,-9%,x
COCCNC(=O)CN1C(=O)c2cccc3cccc1c23,-127*,-3%,x,-2%
CCOC(=O)c1cc(CC)sc1N1C(=O)CC(Sc2ncccc2C(=O)O)C1=O (stereo not drawn),0,5%,2%,5%
Fc1ccc2[nH]c3c(N4CCN(c5ccccc5)CC4)ncnc3c2c1,-89*,-9%,-1%,-5%
COc1ccc(/C=C2\CCc3c2nc2ccccc2c3C(=O)O)cc1OC,-3,3.5µM*,-8%,2%
CCOc1ccc(S(=O)(=O)N(CC)CC(=O)NC2CC2)cc1,6,10%,2%,x
Cc1nn(-c2ccccc2)c(N)c1N=Nc1ccccc1,-19,-8%,5%,-3%
COc1ccccc1-c1cc(SC)c(C#N)c(=O)o1,2,11µM*,-4%[46.1 µM],5%
SMILES,TSHR antag,uPA generation,TCR act,PKM2 activator
Cc1ccc2c(c1)COc1c3ccc(C(=O)NC(C)C)cc3nn1-2,-2,7.1µM*,11%,-7%
Cc1noc(C)c1S(=O)(=O)N1CCc2nc(COc3ccccc3)c3c(c2C1)CO[C@@H](C)C3,x,x,x,-5%[11.5 µM]
Cc1ccc(-c2csc3nc[nH]c(=O)c23)cc1C,5,-2%,-1%,0%
Cn1c(SCc2ccccc2)nc(N)c(N=O)c1=O,x,3.5µM*,0%,x
CCCCc1ccc(NC(=S)NCCc2ccc(F)cc2)cc1,-6,0%,-3%,-1%
CN(C)/C=C(/C(=O)c1ccc(Cl)cc1)S(=O)(=O)c1ccc(Cl)cc1,-114*,4%,-2%,-3%
O=C(O)c1ccccc1NS(=O)(=O)c1cccc(C(F)(F)F)c1,2,x,5%,2%
FC(F)(F)c1cccc(-n2cccc2/C=N/n2cnnc2)c1,1,x,-1%,20µM*
O=C(Nc1ccc2c(c1)OCCO2)NC1(C(F)(F)F)Oc2ccccc2O1,5,2.5µM*,1%,25%
COc1ccccc1-n1c(-c2ccccc2)c[n+]2c1CCc1ccccc1-2,-17,11µM*!,0%,-1%
CN(C)c1ccc(/C=C/c2ccc3ccccc3n2)cc1,5,2µM*,-3%,-10%
COc1ccc(CCNC2=C(Cl)C(=O)N(CCc3ccc(OC)c(OC)c3)C2=O)cc1OC,-74*,-9%,3%,-2%
COc1cc(C(=O)OCC(=O)Nc2sccc2C(N)=O)cc(OC)c1OC,-17,3.2µM*,0%,3%
C(=N\Nc1nc2ccccc2[nH]1)/c1ccccn1,-6,u,3%,-67%
Cc1ccc(Sc2c([N+](=O)[O-])c(=O)n(C)c3ccccc23)cc1,-73*,u,-4%,0%
CCSc1ccccc1C(=O)Nc1cc(OC)c(OC)c(OC)c1,0,-1%,1%,28µM*
Cc1cc(NS(=O)(=O)c2ccccc2)cc(Cl)c1O,12,-2%,-4%,16µM*
N#C/C(=C\Nc1ccc(Cl)cn1)S(=O)(=O)c1ccccc1,-1,4%,-3%,16µM*
COc1cccc(NC(=O)CSc2nc3n[nH]c(C)c3c(=N)n2-c2cccc(OC)c2)c1,-9,-7%,4%,25µM*
Cc1nc(C)c(-c2csc(Nc3ccc(S(N)(=O)=O)cc3)n2)s1,-10,0%,1%,-2%
O=C1CN(S(=O)(=O)c2cc(C(=O)O)ccc2Cl)c2ccccc2N1,-76*,0%,5%,x
Cc1ccc(/C(N)=N/OC(=O)Cc2cccc3ccccc23)cc1,-8,0%,0%,25µM*
N#CCc1ccc(NS(=O)(=O)c2cccs2)cc1,17,5%,-3%,18µM*
O=C(c1ccc(NS(=O)(=O)c2ccccc2)cc1)N1CCN(Cc2ccc3c(c2)OCO3)CC1,-4,0%,1%,13µM*
CCN(CC)S(=O)(=O)c1cccc(C(=O)Nc2nc3cc4c(cc3s2)OCCO4)c1,-78*,-9%,6%,-27%
CC(=O)CCc1oc2c([N+](=O)[O-])cccc2c1-c1ccc(C)o1,-9,-22%,-5%,10µM*
CCC1=Nc2cc(C(=O)NCc3ccco3)ccc2Sc2ccccc21,16,3.2µM*,-3%[46.1 µM],18µM*
Cc1ccc2[nH]c(=O)c(C(c3nnnn3C(C)(C)C)N3CCN(C(=O)c4ccco4)CC3)cc2c1 (stereo not drawn),3,x,-28%,25µM*
COc1cc2cccc(OC)c(=O)c2c(O)c1OC,-9,-10%,-1%[46.1 µM],2%

# Source: PubChem (National Center for Advancing Translational Sciences (NCATS))
